From the supplement of paper PMC11732987, “Enantioselective OTUD7B fragment discovery through chemoproteomics screening and high-throughput optimisation” (Communications Chemistry, 2025)

How the values were obtained:
Assay in all cases: log2 ratio of Biotin-Ahx-Ub-VS probe labelling (fragment/DMSO); higher = less target engagement (more negative = stronger competition), active = hit call of the paper (q ≤ 0.05, log2 ratio ≤ -1)
Settings in all cases: compound concentration: 200 uM; treatment time: 3 h
USP34 = USP34 (UniProt Q70CQ2)
Chain of USP34 (Q70CQ2 whole entry, the tested form may be a part): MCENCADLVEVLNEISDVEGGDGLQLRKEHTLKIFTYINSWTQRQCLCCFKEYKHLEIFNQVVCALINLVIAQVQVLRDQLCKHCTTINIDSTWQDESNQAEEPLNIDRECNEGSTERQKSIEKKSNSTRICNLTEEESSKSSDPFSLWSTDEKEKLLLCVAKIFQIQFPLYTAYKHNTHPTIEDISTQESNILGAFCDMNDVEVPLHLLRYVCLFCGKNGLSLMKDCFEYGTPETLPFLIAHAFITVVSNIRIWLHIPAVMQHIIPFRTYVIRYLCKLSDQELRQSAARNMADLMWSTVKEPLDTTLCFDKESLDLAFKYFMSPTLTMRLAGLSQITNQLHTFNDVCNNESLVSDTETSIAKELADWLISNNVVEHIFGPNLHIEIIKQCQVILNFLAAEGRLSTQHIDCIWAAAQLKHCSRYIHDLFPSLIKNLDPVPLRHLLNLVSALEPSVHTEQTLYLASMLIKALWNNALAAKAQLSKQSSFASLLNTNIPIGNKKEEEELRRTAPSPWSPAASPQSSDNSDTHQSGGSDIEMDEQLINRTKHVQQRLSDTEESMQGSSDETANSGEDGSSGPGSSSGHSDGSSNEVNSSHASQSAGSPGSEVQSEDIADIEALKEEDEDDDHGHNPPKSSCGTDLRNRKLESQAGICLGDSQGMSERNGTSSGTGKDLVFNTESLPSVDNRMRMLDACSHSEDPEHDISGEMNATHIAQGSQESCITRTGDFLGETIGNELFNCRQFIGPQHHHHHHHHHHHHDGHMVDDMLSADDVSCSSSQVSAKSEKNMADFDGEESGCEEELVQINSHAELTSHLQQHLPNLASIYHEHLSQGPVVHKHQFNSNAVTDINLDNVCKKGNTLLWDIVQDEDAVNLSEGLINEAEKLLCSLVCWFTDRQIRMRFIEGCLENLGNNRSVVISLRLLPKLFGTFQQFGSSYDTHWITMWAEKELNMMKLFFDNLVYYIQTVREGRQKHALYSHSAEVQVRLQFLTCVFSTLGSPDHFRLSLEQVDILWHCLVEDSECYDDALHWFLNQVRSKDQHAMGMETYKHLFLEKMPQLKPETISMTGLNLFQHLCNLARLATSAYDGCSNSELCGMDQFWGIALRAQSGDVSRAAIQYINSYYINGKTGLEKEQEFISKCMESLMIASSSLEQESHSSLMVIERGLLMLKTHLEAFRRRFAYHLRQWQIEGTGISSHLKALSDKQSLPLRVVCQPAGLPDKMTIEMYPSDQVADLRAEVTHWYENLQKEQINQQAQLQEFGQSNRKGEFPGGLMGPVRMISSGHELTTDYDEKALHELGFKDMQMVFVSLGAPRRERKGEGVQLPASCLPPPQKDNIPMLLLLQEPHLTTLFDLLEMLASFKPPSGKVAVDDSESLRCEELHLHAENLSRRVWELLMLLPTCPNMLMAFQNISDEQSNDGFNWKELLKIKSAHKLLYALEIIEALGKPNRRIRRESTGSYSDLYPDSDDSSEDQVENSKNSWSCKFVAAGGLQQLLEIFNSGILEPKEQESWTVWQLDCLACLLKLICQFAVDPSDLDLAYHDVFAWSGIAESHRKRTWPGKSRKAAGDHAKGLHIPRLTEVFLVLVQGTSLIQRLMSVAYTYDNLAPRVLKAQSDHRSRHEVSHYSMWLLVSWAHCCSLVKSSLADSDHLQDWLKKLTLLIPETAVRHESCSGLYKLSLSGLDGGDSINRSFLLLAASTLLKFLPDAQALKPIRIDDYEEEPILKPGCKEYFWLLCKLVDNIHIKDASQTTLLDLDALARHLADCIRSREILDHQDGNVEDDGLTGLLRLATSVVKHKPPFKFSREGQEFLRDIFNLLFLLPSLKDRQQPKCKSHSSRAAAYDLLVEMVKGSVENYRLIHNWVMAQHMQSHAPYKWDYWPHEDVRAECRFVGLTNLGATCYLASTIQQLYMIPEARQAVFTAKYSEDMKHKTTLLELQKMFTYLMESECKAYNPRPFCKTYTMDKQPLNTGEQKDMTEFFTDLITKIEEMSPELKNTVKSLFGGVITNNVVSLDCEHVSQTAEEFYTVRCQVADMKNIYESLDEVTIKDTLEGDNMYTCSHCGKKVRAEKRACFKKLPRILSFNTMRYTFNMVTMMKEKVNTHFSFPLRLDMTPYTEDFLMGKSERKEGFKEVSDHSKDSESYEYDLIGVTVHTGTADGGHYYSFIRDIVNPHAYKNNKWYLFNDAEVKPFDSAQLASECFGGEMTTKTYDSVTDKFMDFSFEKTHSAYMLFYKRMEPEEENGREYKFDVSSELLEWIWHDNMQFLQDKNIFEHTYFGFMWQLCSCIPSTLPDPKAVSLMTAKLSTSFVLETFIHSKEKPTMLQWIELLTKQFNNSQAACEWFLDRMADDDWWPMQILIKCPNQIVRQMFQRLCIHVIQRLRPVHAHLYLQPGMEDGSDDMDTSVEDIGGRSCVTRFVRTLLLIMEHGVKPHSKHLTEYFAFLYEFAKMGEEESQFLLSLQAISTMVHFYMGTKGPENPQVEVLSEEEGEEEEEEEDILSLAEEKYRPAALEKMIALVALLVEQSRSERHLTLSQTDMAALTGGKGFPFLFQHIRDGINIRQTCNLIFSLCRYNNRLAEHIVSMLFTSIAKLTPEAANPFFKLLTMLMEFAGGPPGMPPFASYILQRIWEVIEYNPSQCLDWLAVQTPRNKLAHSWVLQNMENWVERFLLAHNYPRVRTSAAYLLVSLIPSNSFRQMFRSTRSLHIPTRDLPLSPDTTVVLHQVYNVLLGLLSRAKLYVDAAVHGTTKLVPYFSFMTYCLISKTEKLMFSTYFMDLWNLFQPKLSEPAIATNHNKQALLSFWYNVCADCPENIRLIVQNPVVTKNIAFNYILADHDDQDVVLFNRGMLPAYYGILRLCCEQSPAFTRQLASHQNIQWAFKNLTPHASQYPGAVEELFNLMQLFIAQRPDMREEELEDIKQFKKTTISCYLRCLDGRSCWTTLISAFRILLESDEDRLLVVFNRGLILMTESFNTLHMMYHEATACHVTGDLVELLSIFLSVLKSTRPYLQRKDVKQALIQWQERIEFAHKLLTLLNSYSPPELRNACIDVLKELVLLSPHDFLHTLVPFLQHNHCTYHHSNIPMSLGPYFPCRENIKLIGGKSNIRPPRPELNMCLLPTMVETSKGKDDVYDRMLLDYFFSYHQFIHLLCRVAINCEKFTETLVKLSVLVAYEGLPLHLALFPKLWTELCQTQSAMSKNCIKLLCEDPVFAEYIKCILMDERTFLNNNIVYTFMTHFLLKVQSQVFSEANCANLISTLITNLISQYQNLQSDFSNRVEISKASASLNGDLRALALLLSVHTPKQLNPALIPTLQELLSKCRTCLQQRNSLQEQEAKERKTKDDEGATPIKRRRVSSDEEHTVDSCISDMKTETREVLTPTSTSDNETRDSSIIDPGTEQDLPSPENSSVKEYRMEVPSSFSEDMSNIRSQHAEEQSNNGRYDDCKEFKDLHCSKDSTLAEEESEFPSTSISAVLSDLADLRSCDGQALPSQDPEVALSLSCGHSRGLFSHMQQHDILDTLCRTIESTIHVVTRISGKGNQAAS
In short: (§1)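 HEK293T lysate in Tris/CHAPS/IGEPAL buffer with protease inhibitors (495 µg per sample) was given fragment at 200 µM or vehicle for 3 h, in triplicate. It then received Biotin-Ahx-Ub-VS at 0.5 µM final for 1 h. Labelled DUBs were NeutrAvidin-enriched, digested with LysC and trypsin, and run by diaPASEF LC-MS/MS. Values are average log2 fragment/vehicle ratios by unpaired t-test on global-median-normalised Spectronaut quantities of proteins with ≥2 unique peptides.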

USP36 = biological target: T1, USP36 (UniProt Q9P275)
T1 sequence (whole entry): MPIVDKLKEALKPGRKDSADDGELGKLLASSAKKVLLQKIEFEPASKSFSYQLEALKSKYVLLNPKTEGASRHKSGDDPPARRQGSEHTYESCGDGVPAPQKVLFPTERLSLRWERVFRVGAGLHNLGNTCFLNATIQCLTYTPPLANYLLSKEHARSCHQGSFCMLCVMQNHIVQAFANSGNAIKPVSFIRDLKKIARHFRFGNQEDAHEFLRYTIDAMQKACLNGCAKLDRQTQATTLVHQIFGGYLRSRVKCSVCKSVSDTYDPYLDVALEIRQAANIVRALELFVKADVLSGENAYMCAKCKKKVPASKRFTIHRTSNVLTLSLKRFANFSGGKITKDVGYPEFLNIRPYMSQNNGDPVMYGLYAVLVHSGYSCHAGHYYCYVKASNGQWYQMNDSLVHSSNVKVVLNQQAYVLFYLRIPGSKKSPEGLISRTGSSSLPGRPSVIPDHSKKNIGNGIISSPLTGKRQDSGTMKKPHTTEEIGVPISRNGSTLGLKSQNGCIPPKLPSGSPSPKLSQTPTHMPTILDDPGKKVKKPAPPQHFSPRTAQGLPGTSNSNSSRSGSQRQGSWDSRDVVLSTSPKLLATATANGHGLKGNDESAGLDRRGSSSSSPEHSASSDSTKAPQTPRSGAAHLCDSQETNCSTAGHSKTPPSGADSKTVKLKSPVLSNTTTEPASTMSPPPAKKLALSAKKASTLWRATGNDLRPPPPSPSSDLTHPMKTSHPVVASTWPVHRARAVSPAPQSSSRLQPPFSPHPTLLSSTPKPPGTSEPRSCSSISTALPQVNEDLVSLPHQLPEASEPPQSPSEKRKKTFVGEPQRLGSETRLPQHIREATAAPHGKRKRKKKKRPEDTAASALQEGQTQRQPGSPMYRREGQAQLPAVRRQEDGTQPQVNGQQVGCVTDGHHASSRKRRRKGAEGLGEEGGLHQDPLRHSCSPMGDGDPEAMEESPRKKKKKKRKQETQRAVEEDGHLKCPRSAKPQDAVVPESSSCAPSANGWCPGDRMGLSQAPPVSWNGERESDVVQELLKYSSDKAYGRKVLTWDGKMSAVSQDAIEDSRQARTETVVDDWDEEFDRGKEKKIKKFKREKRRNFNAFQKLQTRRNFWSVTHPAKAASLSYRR
In short: as §1

USP38 = biological target: T2, USP38 (UniProt Q8NB14)
T2 sequence (whole entry): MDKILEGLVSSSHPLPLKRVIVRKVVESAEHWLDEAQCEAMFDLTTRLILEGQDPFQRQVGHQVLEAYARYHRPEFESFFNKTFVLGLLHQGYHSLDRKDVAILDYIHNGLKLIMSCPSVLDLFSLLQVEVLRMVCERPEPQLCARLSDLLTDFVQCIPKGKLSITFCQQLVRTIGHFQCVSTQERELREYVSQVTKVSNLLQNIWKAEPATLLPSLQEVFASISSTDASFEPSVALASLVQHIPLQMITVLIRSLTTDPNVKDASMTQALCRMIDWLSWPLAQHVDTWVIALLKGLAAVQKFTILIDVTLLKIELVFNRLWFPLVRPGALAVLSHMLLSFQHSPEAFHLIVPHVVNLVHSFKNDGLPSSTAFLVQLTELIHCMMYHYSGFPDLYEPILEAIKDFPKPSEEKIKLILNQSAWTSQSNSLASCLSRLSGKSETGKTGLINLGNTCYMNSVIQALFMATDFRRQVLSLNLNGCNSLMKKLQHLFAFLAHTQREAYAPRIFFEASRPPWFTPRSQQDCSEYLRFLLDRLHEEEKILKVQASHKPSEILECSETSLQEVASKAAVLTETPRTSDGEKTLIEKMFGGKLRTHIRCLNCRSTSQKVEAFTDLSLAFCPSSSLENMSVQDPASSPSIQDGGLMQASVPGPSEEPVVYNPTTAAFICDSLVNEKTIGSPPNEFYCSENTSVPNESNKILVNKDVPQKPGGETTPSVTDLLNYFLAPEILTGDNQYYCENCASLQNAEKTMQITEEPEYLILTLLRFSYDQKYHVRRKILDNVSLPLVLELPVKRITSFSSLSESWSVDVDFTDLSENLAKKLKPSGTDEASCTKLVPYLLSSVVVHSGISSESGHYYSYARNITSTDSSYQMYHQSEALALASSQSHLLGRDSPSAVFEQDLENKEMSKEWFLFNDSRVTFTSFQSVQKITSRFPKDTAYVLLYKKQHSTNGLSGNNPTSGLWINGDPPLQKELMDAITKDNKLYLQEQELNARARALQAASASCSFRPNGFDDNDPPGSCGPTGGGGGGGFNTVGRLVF
In short: as §1

USP39 = biological target: T3, USP39 (UniProt Q53GS9)
T3 sequence (whole entry): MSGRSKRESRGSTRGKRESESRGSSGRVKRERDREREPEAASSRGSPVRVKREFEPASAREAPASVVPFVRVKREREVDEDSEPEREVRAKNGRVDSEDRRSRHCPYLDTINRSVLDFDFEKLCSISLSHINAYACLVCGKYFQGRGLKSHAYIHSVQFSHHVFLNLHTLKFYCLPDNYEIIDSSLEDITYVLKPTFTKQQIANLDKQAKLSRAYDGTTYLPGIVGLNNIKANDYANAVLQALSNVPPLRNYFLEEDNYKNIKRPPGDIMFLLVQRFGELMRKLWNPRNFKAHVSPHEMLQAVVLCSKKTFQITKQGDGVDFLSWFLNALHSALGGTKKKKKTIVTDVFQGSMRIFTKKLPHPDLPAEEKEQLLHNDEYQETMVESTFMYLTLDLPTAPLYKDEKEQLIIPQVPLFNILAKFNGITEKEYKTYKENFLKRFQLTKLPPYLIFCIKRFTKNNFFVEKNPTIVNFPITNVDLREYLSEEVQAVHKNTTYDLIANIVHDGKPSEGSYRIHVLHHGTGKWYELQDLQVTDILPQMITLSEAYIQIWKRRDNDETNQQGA
In short: as §1

USP4 = biological target: T4, USP4 (UniProt Q13107)
T4 sequence (whole entry): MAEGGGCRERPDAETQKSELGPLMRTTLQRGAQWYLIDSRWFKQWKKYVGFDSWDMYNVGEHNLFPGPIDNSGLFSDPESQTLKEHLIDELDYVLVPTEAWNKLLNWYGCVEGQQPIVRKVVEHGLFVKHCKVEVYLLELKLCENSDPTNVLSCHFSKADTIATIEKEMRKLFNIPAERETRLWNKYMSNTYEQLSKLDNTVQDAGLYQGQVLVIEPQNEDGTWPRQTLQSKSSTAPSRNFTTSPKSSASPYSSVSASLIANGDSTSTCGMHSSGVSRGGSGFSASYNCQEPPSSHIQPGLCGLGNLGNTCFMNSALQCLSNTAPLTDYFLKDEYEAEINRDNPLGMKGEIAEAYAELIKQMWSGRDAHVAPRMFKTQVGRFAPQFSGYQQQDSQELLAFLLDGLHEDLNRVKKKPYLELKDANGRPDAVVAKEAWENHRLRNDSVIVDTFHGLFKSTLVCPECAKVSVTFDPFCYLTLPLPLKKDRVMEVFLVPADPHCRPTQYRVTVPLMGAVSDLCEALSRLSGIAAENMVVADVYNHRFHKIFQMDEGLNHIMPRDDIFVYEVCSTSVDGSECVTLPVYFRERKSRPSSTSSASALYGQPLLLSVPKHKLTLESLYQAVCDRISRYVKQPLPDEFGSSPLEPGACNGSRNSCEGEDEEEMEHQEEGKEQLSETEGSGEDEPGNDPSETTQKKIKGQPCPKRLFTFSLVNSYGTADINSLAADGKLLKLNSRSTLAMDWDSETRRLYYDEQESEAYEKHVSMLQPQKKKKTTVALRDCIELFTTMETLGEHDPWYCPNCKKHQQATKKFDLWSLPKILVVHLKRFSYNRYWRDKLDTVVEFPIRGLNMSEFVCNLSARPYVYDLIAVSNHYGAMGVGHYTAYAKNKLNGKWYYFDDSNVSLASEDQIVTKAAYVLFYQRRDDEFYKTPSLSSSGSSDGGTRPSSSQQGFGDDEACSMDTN
In short: as §1

Measured: log2 ratio of Biotin-Ahx-Ub-VS probe labelling

Cl.O=C(CN1CCN(C(=O)CCl)CC1)Nc1ccc(F)cc1
inactive: USP34 0.1 | USP36 -0.231 | USP38 -0.043 | USP39 0.0696 | USP4 0.142
